Compound activity as filed in PubChem.
Wee1 degr inh: blocks degradation of human Wee1 kinase; reporter increase, % at 5 µM; P30291; HeLa Luc-Wee1K328M stability, luciferase luminescence; 100% = proteasome inhibitor MG132 effect; 1.2% of 220,000 active; AID 1321;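 active = activation above the mean of all tested compounds plus 3 SD, set per screening run, cut at about 8.8% in these data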;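 note: cells exposed to compound for 20 h before luminescence read; 0% = DMSO alone and 100% = MG132 at 30 µM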
Target sequence (P30291 whole entry K328M): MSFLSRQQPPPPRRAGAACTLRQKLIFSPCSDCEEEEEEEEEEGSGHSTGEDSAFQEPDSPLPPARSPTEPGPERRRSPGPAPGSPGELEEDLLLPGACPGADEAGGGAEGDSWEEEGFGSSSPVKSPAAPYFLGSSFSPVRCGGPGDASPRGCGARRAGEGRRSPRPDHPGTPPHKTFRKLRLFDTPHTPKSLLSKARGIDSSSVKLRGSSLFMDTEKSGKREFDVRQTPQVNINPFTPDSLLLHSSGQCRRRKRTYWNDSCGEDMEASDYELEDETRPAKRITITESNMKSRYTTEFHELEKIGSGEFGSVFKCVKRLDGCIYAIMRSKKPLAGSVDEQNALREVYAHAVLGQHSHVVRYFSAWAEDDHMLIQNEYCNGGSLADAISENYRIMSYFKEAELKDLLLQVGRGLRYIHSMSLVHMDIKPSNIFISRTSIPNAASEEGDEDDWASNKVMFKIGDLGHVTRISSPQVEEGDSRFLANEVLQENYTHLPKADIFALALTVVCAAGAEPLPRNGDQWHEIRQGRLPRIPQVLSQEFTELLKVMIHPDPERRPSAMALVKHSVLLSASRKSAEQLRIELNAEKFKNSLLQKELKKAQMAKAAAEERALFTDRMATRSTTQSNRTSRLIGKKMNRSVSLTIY
hcDAF-12 act: H. contortus DAF-12 activation, primary screen | HEK293 hcDAF-12 lit1-tk-luc reporter, luminescence; 0% DMSO, 100% Δ7-dafachronic acid | activation, % at 6.8 µM | 1.4% of 370,000 active | AID 652067;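 active = activation above the mean of all tested compounds plus 3 SD, cut at about 5.5% in these data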;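 note: 100% = response to 3 µM Δ7-dafachronic acid high control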
DAX1 inh-1: inhibitors of human orphan nuclear receptor DAX1 (NR0B1); P51843; HEK293 Gal4-DAX1 luciferase reporter, luminescence; inhibition, % at 6.75 µM; 0.99% of 340,000 active;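 active = inhibition above the mean over all tested compounds plus 3 SD, cut at about 4.2% in these data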;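 note: 0% = DAX1-transfected cells with DMSO and 100% = empty-vector control cells with DMSO; inhibition shows as a rise in luminescence from relieved DAX1 repression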
ssDAF-12 act: activates DAF-12 receptor from parasite S. stercoralis | HEK293 ssDAF-12/GRIP1 lit1-tk-luc reporter, luminescence; % of 3 µM dafachronic acid response | activation, % at 6.8 µM | 1% of 370,000 active | AID 652126;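 active = activation above the mean over all tested compounds plus 3 SD, cut at about 0.9% in these data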;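 note: 0% = DMSO-only wells and 100% = 3 µM delta7-dafachronic acid wells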
DAX1 inh-2: inhibitors of DAX1 repression of SF-1 activated StAR promoter | HEK293T StAR-luciferase reporter, SF-1/DAX-1 repression relief | AID 652010 | 1.1% of 370,000 active | inhibition, % at 6.8 µM;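 active = inhibition above the mean over all tested compounds plus 3 SD, cut at about 3.6% in these data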;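 note: 0% = DAX-1 cells with DMSO and 100% = cells lacking DAX-1 with DMSO; higher inhibition means more luminescence from relief of DAX-1 repression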
hgDAF-12 ag: activates the H. glycines DAF-12 receptor ligand-binding domain; HEK293 GAL4-hgDAF12 UAS-luciferase reporter, agonist luminescence; normalized to butyrate control; activation, % at 6.8 µM; 1.8% of 370,000 active;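 active = activation above a cutoff set at the mean of all screened compounds plus 3 SD, cut at about 10% in these data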;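 note: 0% = DMSO wells and 100% = sodium butyrate wells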
Active calls of the source: *; . = not tested or not shown. Most compounds without a hit are left out; they make up all but 4.6% or so of the library.

SMILES | Wee1 degr inh | hcDAF-12 act | DAX1 inh-1 | ssDAF-12 act | DAX1 inh-2 | hgDAF-12 ag
O=C(/C=C/c1ccco1)Nc1sc2c(c1C(=O)O)CCC2 | -1.1 | -0.4 | 0.3 | 0.0 | 0.9 | 3.1
COc1ccc(-c2cn3cccnc3n2)cc1NC(=O)c1cc(OC)c(OC)c(OC)c1 | 9.7* | -0.6 | -1.1 | -1.9 | -1.8 | -2.9
COc1ccc(C(=O)NC(=S)N2CCNC(=O)C2)cc1Br | 0.9 | 1.8 | 3.2 | -1.4 | -0.1 | 0.2
NC(=S)Nc1nc2ccccc2[nH]c1=O | 0.9 | 5.8* | . | 0.7 | -0.1 | 0.0
CCN1C(=O)C(=CC=CN(C)c2ccccc2)SC1=S | . | 0.2 | 4.7* | -0.1 | 2.4 | 6.5
CSC12CCCN(CCC(C(C)(C)C)C1)C2=O (centres undefined) | . | -1.2 | . | -0.3 | 1.5 | 1.5
CC1CCC(NC(=O)COC(=O)CNC(=O)c2ccc3ccccc3c2)CC1 (centres undefined) | . | 0.0 | -0.8 | -1.1 | 1.7 | 0.7
Cc1cc(C)nc(NC(=O)c2cc3ccccc3o2)n1 | -2.2 | 0.2 | 0.8 | -1.0 | 0.1 | 3.0
CC(/C=C/c1ccccc1F)=N\NC(=O)c1ccc(Cl)cc1 | 0.9 | -0.6 | -0.8 | -1.2 | -0.1 | 6.0
COc1ccc(NC(=O)c2cc(C3CC3)on2)c(OC)c1 | 6.2 | 4.7 | 0.9 | 1.1* | 2.4 | 5.9
Cc1ccc(C(=O)NCCC(=O)N2CCC3(CC2)NCCc2[nH]cnc23)cc1 | . | 0.1 | 0.6 | -0.6 | 0.4 | 1.8
O=C(Nc1ccc(N2CCOCC2)cc1)c1ccc(Br)o1 | . | 4.4 | 0.9 | -0.3 | 2.5 | 12.4*
CC1CN(C2CCCCC2)C(=S)N(c2ccccc2)C1=O (centres undefined) | . | 2.1 | -0.4 | -1.2 | -0.9 | 2.7
O=C(CSc1nc(-c2ccccc2)cs1)NC(=O)NCc1ccco1 | 0.4 | -2.4 | 1.1 | -1.5 | -0.4 | -0.6
COc1ccc(-n2nnnc2C(c2cccs2)N2CCN(C/C=C/c3ccccc3)CC2)cc1 (centres undefined) | . | -1.6 | . | -1.5 | -1.3 | -0.2
COc1cccc(NC(=O)Nc2ccc(CC(=O)O)cc2)c1 | 0.7 | -1.0 | -0.3 | -1.0 | -0.4 | -5.2
O=C(c1ccccc1)c1nn(-c2ccc(Cl)cc2)cc1C(=O)c1cc2ccccc2oc1=O | 2.2 | 3.6 | 0.8 | 1.1* | 0.8 | -0.6
O=C1C[C@@H](C(=O)Nc2ccc(Cl)cc2)[C@@H](c2ccccc2)O1 | . | 0.5 | . | -1.7 | -0.9 | -1.5
CCN1C(=O)[C@@H]2[C@@H](c3ccc(SC4CCCCC4)c(OC)c3)N3CCC[C@@]3(C(=O)OC)[C@@H]2C1=O | . | -2.2 | -0.8 | -1.9 | -0.8 | 0.8
Cc1ccc(OCC(=O)Nc2cccc(O)c2)cc1C | 3.4 | 0.8 | 2.6 | -0.2 | 2.2 | 10.8*
C/C(=N\NC(=O)c1ccccc1)c1ccc2c(c1)OCO2 | -0.2 | 3.2 | 5.2* | -0.9 | 3.2 | 3.7
O=C(/C=C/c1ccccc1)N1CCN(CCN2C(=O)c3cccc4cccc(c34)C2=O)CC1 | 9.8* | -1.0 | -1.2 | -1.4 | -0.6 | 0.1
O=C1C=C(/C=C/c2ccccc2)C[C@@H](c2ccc3c(c2)OCO3)C1 | . | -1.7 | -0.5 | -1.0 | -0.2 | 1.2
O=C(O)c1cccc(S(=O)(=O)NCC(=O)N2CCN(c3ccccn3)CC2)c1 | . | 1.3 | . | -1.4 | -0.2 | 3.1
O=c1c2cc(NC(=S)N3CCCCC3)ccc2nc2n1CCCCC2 | 3.2 | 0.2 | 0.0 | 1.1* | -0.5 | 5.3
O=S(=O)(O)c1cc2oc(-c3ccccc3)nc2c2ccccc12 | . | 5.8* | -0.3 | -0.3 | 0.0 | 2.2
O=S1(=O)c2c(cccc2N2CC[C@@H](O)C2)O[C@@H]2CCN1C2 | . | 1.5 | . | -0.8 | -0.9 | 2.3
N#CCC(=O)Nc1ccc(C(=O)NCC2(N3CCOCC3)CCCCC2)cc1 | . | -2.1 | 0.1 | -1.0 | -0.7 | -0.2
CN(C)C(CNC(=O)CCCc1c[nH]c2ccccc12)c1ccco1 (centres undefined) | -1.4 | -2.2 | 5.8* | -1.8 | 0.1 | 1.1
